Data taken from paper PMC4336329 (PLoS ONE, 2015).
Among all 310,000 compounds or so, about 14,000 (4.5%) showed an effect of 50% or more. Effects have a minus sign here. The list comes from a sample in which strong results are over-represented; it also holds similar structures and randomly drawn compounds.

Target: human ether-à-go-go-related gene (hERG) potassium channel (human, UniProt Q12809)
Test: primary screen, population patch clamp on CHO cells stably expressing hERG; higher = less effect of the substance
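Also: peak tail current of the secondary pulse compared with the same well before compound.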

Chain of human ether-à-go-go-related gene (hERG) potassium channel (Q12809 whole entry, looked up): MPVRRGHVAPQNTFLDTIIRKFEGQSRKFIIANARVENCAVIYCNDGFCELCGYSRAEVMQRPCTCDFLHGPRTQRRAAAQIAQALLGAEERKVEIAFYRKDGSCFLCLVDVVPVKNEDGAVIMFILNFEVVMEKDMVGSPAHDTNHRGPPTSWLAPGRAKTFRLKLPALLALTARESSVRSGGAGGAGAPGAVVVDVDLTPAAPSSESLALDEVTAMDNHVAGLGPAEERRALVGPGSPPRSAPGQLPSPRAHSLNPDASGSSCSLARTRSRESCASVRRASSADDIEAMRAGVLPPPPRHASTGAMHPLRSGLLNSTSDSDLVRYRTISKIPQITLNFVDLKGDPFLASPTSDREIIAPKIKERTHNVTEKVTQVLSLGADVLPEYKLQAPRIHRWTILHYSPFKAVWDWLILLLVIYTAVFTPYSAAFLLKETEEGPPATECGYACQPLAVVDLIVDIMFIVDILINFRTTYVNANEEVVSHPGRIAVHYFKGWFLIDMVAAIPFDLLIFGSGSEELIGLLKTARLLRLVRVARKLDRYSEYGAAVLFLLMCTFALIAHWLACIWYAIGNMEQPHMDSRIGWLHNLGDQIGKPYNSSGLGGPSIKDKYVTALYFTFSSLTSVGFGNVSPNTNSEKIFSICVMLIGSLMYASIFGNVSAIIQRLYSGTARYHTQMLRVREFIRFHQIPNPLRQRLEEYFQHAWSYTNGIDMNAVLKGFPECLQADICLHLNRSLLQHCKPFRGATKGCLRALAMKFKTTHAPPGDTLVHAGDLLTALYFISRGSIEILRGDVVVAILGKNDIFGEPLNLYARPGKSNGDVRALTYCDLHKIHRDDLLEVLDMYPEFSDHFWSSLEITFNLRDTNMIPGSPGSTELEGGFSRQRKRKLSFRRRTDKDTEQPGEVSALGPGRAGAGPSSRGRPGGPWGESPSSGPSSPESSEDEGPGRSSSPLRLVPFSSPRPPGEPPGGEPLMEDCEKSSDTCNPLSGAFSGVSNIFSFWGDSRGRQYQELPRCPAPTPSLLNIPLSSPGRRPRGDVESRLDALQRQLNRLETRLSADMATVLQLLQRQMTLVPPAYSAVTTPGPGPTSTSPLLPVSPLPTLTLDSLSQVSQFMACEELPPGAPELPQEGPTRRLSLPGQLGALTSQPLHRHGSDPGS

Row | SMILES | hERG current change (%, negative = inhibition) at 10uM
1 | CN(C)C1=NC[C@H](Cc2ccccc2)N1CCCCc1ccccc1 | -71%
2 | CCOC(=O)C(C)Oc1ccc2c(-c3cccc([N+](=O)[O-])c3)cc(=O)oc2c1 (centres unmarked) | -62.4%
3 | CN(C)c1ccc(/C=N/NC(=O)CCC(=O)NCc2ccccc2)cc1 | 11.3%
4 | CCCCNC(=O)CSc1nnc(NC(C)=O)s1 | -10.6%
5 | COCCNC(=S)N1CCC(NC(=O)c2ccco2)CC1 | 15.7%
6 | COCc1ccc(CN2CCCC(CCC(=O)NCc3cccc(OC)c3)C2)o1 (centres unmarked) | -23.5%
7 | O=C(CCC1=NS(=O)(=O)c2ccccc2N1)NC1CCCCCCC1 | 2.57%
8 | COc1ccc(C(=O)NCC(=O)OCc2ccc(Cl)cc2Cl)cc1OC | -6.66%
9 | CCOC(=O)N1CCN(C(=O)CSc2nc(-c3cccc(C)c3)ns2)CC1 | -38.8%
10 | COc1ccc(C2c3ccc4ccccc4c3Oc3ncn(CCCN(C)C)c(=N)c32)cc1 (centres unmarked) | -76.4%
11 | O=C(Cc1ccccc1F)OCC(=O)N1CCN(C(=O)c2ccco2)CC1 | -22.6%
12 | O=C(NCc1ccccc1)c1ccc(C2SCC(=O)N2Cc2ccccc2)cc1 (centres unmarked) | -12.6%
13 | CCCNS(=O)(=O)c1ccc(OCC(=O)N2CCC(C(=O)OCC)CC2)cc1 | -12.6%
14 | CC/C(=C/c1sc2ccccc2[n+]1CC)SC.COS(=O)(=O)[O-] | 0.104%
15 | COc1ccccc1Nc1nc(N)nc(CSC(=S)N2CCCCC2C)n1 (centres unmarked) | -5.64%
16 | Cc1ccc(/C=N/NC(=O)c2cc3c(ccc4ccccc43)o2)cc1[N+](=O)[O-] | 3.49%
17 | Cc1ccc2nc(-c3ccncc3)c(NC3CCCCC3)n2c1 | 9.35%
18 | O=C(CN(C(=O)C1CSC(=O)C1)c1ccccc1F)NCc1ccc2c(c1)OCO2 (centres unmarked) | -12.4%
19 | O=C(CN(Cc1ccco1)C(=O)CNS(=O)(=O)c1ccc(Cl)cc1)NCc1ccco1 | -55.4%
20 | CC1(C)C(C=C(Cl)Cl)C1C(=O)Nc1ccc([N+](=O)[O-])cc1 (centres unmarked) | 18.9%
21 | CCOc1ccc(/C(O)=C2/C(=O)C(=O)N(CCN(C)C)C2c2ccccc2)cc1Cl (centres unmarked) | -5.2%
22 | OC1(c2cccc(C(F)(F)F)c2)CCN(Cc2nnnn2Cc2ccccc2)CC1 | 10.4%

Row | SMILES | hERG current change (%, negative = inhibition) at 10uM
23 | CCn1c(SCc2ccc([N+](=O)[O-])cc2)nnc1C(C)NC(=O)c1ccc(C)cc1 (centres unmarked) | -33.6%
24 | O=C1NN(c2ccc(Br)cc2)C(=O)/C1=C\c1ccc(O)cc1O | 30.2%
25 | COC(=O)C1C2CCC(C2)C1C(=O)OCC(=O)c1ccc(C)cc1 (centres unmarked) | -19.5%
26 | COc1cc(NC(=S)NCc2cccnc2)c(OC)cc1Cl | -27.9%
27 | COc1ccc(N(Cc2cc3ccccc3[nH]c2=O)S(=O)(=O)c2ccccc2)cc1 | 2.91%
28 | CCc1ccc(S(=O)(=O)NCCc2cn3ccccc3n2)s1 | -29.5%
29 | O=C(O)c1ccc(COc2ccccc2/C=C2\NC(=O)N(Cc3ccccc3)C2=O)cc1 | 24.5%
30 | CCN1CC(CN(C)Cc2cn(-c3ccc(C)cc3)nc2-c2cccc(C)c2)CC1=O (centres unmarked) | -60.5%
31 | Cc1ccc(Cc2c(C)c(C#N)c3[nH]c4ccccc4n3c2=O)cc1 | 11.4%
32 | O=S1(=O)C=CC(Nc2ccccc2)C1 (centres unmarked) | -76%
33 | OCC[C@H]1C[C@H](O)[C@@H](O)[C@]2(CCc3ccccc3O2)O1 | 6.41%
34 | COc1ccc(-c2nc3n(c(=O)c2C#N)CCCS3)cc1 | -4.57%
35 | NC(=O)CCCSc1nc2ccccc2[nH]1 | 13.3%
36 | Cl.OCCN1CCN(CC(O)COCc2ccc3c(c2)OCO3)CC1 (centres unmarked) | -1.01%
37 | CC1CCCCN1CCCNC(=O)C1CCN(c2nc3ccccc3o2)CC1 (centres unmarked) | -1.61%
38 | CC(C)c1cc(N2CCN(C(=O)c3ccco3)CC2)n2c(nc3ccccc32)c1C#N | -34.1%
39 | O=C(NCCCn1ccnc1)c1ccc(Cl)c(Cl)c1 | -17.3%
40 | COc1ccc(NC(=O)CN(C)C(=O)c2cccc3ccccc23)cc1 | 3.09%
41 | CCCn1c2ccccc2c2cnn(CC(=O)NCCN(CC)CC)c(=O)c21 | -66.6%
42 | CC(CN1CCC(n2nccc2NC(=O)c2ccccc2Cl)CC1)c1ccccc1 (centres unmarked) | -68.9%
43 | CCOC(=O)c1c(C)n(-c2ccccc2)c2ccc(O)cc12 | 13.8%
44 | CCn1c(SCC(=O)Nc2ccc(OCc3ccccc3)cc2)nnc1-c1ccco1 | -0.171%

Row | SMILES | hERG current change (%, negative = inhibition) at 10uM
45 | CCC(=NCCCN(CC)CC)c1c(O)n(C2CCCCC2)c(=O)[nH]c1=O | -52.9%
46 | Cc1ccc(NC(=O)NNC(=O)C2CC(c3cccnc3)=NO2)cc1 (centres unmarked) | 4.19%
47 | CCOC(=O)C1CCCN(C(=O)/C=C/c2ccc(Cl)cc2)C1 (centres unmarked) | -59.9%
48 | CC1=Nn2c(nnc2-c2n[nH]c3c2CCC3)SC1 | 8.18%
49 | CCc1nn(-c2cc(Oc3cccc4ccccc34)nc(-c3ccccc3)n2)c(N)c1C#N | 23.3%
50 | Cn1c(=O)[nH]c(=O)c2c1nc(CN(Cc1ccccc1)Cc1ccccc1)n2CCN1CCOCC1 | -16.6%
51 | CCCCC[C@H]1CN(C2CCCCC2)C(=O)[C@@H]1CC(=O)NCc1ccc(OC)cc1 | -67.4%
52 | CCc1ccc2[nH]c(=O)c(CN(CCCN3CCOCC3)C(=O)Nc3ccc(Cl)cc3)cc2c1 | -65.6%
53 | Cl.N=c1n(CCN2CCOCC2)c2ccccc2n1CC(O)COc1ccccc1 (centres unmarked) | -39.3%
54 | CCOc1ccc(/C(O)=C2/C(=O)C(=O)N(CCN(CC)CC)C2c2cccs2)cc1 (centres unmarked) | 8.37%
55 | CCCCN(CC)CCCNC(=O)c1ccc(CS(=O)(=O)c2c(Cl)cccc2Cl)o1 | -55.4%
56 | Cc1ccccc1C(=O)N1CCN=C1SCc1ccc([N+](=O)[O-])cc1 | -63.6%
57 | CN1CCN(C(=O)c2cc3nc(-c4ccccc4)cc(-c4ccccc4)n3n2)CC1 | -38.3%
58 | O=S(=O)(c1ccc(Br)cc1)N1CCN(c2ccc3nnc(-c4ccccc4)n3n2)CC1 | -32%
59 | CSc1ccc(CN(C)CC(=O)NCc2ccccc2)cc1 | -52.5%
60 | CC(NC(=O)C1CCN(S(=O)(=O)c2ccc(Br)s2)CC1)c1ccccc1 (centres unmarked) | -0.752%
61 | CSc1ccc(/C=N/NC(=O)CN2CCN(Cc3ccc(Cl)cc3)CC2)cc1 | -35.1%
62 | COc1ccc2c(c1)O[C@@H](c1cccc(C(F)(F)F)c1)[C@H](OC(=O)NCCc1ccc(OC)c(OC)c1)C2=O | -0.231%
63 | CCOc1ccccc1NC(=O)COC(=O)c1cc[n+]([O-])cc1 | 12.3%
64 | COC(=O)[C@@]1(Cc2ccc(F)cc2)[C@H]2c3cc(C(=O)N(C)C)n(Cc4ccc(OC)c(OC)c4)c3C[C@H]2CN1C(=O)c1ccccc1 | -42.6%
65 | Cc1ccc(C)c(N(CC(=O)NC(C)(C)C)C(=O)CCC(=O)Nc2nccs2)c1 | 2.56%
66 | Cc1cc(OC(C)C(=O)N2CCN(c3ccc(F)cc3)CC2)c2c(C)cc(=O)oc2c1 (centres unmarked) | -1.27%

Row | SMILES | hERG current change (%, negative = inhibition) at 10uM
67 | COc1ccc(/C=C/CN2CCC(CO)(Cc3ccccc3Cl)CC2)cc1 | -79.6%
68 | CCOc1ccc2oc(C(=O)NC3CCN(Cc4ccccc4)CC3)c(C)c2c1.Cl | -15.1%
69 | CCOc1ccccc1NC(=O)CC1NCCNC1=O (centres unmarked) | -8.89%
70 | C/C(=N/Nc1nc(C)cc(C)n1)c1ccc(Br)cc1 | -14.9%
71 | O=C(CCc1ccccc1)N1CCN(c2ccccc2F)CC1 | 15.9%
72 | O=C(Nc1cc(Cl)cc(Cl)c1)N1CCN(C(=O)C2CCCO2)CC1 (centres unmarked) | -26.4%
73 | CCOC(=O)C1(Cc2ccc(OC)cc2)CCN(C(=O)c2cc(C)nn2C)CC1 | -40.5%
74 | CCn1c(SCC(=O)N/N=C/c2ccccc2OCC(=O)O)nnc1-c1ccccc1 | 5.58%
75 | COc1cc2cc(CN(CCCN3CCOCC3)C(=O)Nc3ccc(F)cc3)c(=O)[nH]c2cc1OC | -33.2%
76 | CCCCn1c(-c2csc3ccccc23)n[nH]c1=S | 12.8%
77 | COc1cc(OC)nc(NC(=O)CN2CCN(c3ccc(F)cc3)CC2)n1 | -20.1%
78 | CN1CCN(CCC(=O)Nc2cccc(Br)c2)CC1 | -19%
79 | Cc1cc(C(=O)N2CCN(c3ccccc3)CC2)no1 | -0.965%
80 | O=C(O)CCC(=O)NNC(=O)c1cccc(Br)c1 | -0.791%
81 | COc1cc(C(F)(F)F)c(C(=O)N(C)Cc2cc(Cl)cc(Cl)c2)cn1 | -18.9%
82 | CCOC(=O)C1CCN(C(=O)CCc2c(C)nc3cc(-c4ccc(OC)cc4OC)nn3c2C)CC1 | -70.7%
83 | Cc1ccc(NC(=O)CSc2nnc(-c3ccco3)c(-c3ccco3)n2)cc1 | -64.9%
84 | Cc1cccn2c(=O)nc(SCC(=O)N3CCOCC3)nc12 | 9.72%
85 | CC1CC(C)(C)N2C(=O)C3(Nc4ccccc4S3)c3cccc1c32 (centres unmarked) | 22.1%
86 | O=C(/C=C/c1ccc([N+](=O)[O-])cc1)NCCc1ccccc1 | -14.4%
